Cruzain inh noDet = blocks cruzain activity in detergent-free assay; P25779; purified cruzain, Z-FR-AMC fluorescence, no detergent; Potency, µM, inactives show max response, negative = inhibition, usual class: inhibitors; actives 2.3% (n = 200,000); AID 1476;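 note: plate controls were enzyme without inhibitor for no effect and buffer without enzyme for full effect; nearly all actives have a fitted effect of over 40% in size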
Target sequence (P25779 123-467 limits assumed): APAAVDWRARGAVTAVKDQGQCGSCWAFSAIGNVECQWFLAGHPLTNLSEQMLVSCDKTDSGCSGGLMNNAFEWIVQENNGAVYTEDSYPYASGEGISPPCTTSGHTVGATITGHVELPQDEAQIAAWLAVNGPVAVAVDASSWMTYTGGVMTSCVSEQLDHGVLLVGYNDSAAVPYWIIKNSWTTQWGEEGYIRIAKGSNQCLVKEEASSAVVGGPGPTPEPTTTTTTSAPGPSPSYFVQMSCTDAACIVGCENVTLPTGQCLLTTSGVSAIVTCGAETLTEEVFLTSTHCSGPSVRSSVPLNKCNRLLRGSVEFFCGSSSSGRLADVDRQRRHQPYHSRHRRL
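Detergent-free condition (0.00005% Triton X-100) in acetate buffer pH 5.5 with DTT. 1.5 nM enzyme and compound were pre-mixed 15 min, then 2 uM Z-FR-AMC substrate added; reaction progress from fluorescence change between first and third reads (60 s).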
Cruzain inh Det = blocks cruzain activity in presence of Triton detergent; actives 0.43% (n = 200,000); Potency, µM, without a hit: max response, negative = inhibition, actives largely listed as inhibitors; purified cruzain, Z-FR-AMC fluorescence, 0.01% Triton; AID 1478;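 note: plate controls were neutral wells for no effect and buffer without enzyme for full effect; nearly all actives have a fitted effect of over 40% in size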
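Steps: dispense cruzain (1.5 nM final) in acetate buffer pH 5.5 with DTT and 0.01% Triton X-100; pin-transfer compounds; incubate 15 min RT; add Z-FR-AMC (2 uM final); read fluorescence every 30 s, using the 60 s intensity change.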
* marks the source's active call; other numbers are inactive results; ? = inconclusive. Sampled rows, rich in hits. Any-hit rate of the full collection: about 2.5%. Calls come from the whole dose curve; as a rule, active = well fitted curve in the direction sought with a large enough effect; inconclusive = small, poorly fitted or top-dose-only effect, or another doubt; inactive = no such curve, though single readings can be large; an effect the other way counts as inactive or inconclusive. Potency is the fitted concentration of half-maximal effect.

SMILES | Cruzain inh noDet | Cruzain inh Det
Cc1ccc2c(=O)cc(C(=O)Nc3c(C)n(C)n(-c4ccccc4)c3=O)oc2c1C | -5.8% | -1.5%
CCCOc1ccc(C(=O)Nc2ccc(N3CCN(C(C)=O)CC3)cc2)cc1 | ? | -3.5%
CN(CC[C@@H](Oc1ccc(-c2ccccc2)cc1)c1ccc(F)cc1)CC(=O)O | ? | -1.7%
Cc1oc2ncn(CC(C)C)c(=O)c2c1C(=O)NCCc1ccccc1 | -18.0% | -5.1%
S=C(NCc1ccc2[nH]c3c(c2c1)CCCC3)Nc1ccccc1 | 31.6µM* | -9.9%
CCCCCc1ccc(-c2ccc(C(=O)Oc3ccc(C(=O)OC)cc3)cc2)nc1 | -3.9% | -1.2%
O=C(N/N=C/c1cccc(F)c1)c1c(O)c2c([nH]c1=O)CCCC2 | 20µM* | -3.1%
Cc1ccc(Cn2c(=O)n(Cc3ccc(C(=O)NC4CCN(Cc5ccccc5)CC4)cc3)c(=O)c3ccccc32)cc1 | -7.4% | 0.5%
COc1ccc2[nH]c3c(NCc4ccco4)ncnc3c2c1 | ? | 17.8µM*
O=C(c1ccc2nc(-c3ccco3)c(-c3ccco3)nc2c1)N1CCC2(CC1)OCCO2 | ? | 25.1µM*
Cc1ccc(NC(=O)CSc2nnnn2-c2ccc3c(c2)OCO3)cc1C | 25.1µM* | 3.6%
COc1cc2c(cc1NC(=O)COC(=O)[C@@H](NC(=O)c1ccccc1)C(C)C)oc1ccccc12 | 31.6µM* | -8.6%
CCCn1c(CCNC(=O)c2cccs2)nc2ccccc21 | 15.2% | 15.8µM*
COc1cccc(-c2nnc3sc(-c4ccccc4)nn23)c1 | ? | -8.5%
Cc1cc(C)cc(-n2c(SCC(=O)NCc3ccc(F)cc3)nc3c([nH]c4ccccc43)c2=O)c1 | 5.3% | -0.9%
Cc1ccsc1CN(C(=O)c1ccc(Br)cc1)C1CCS(=O)(=O)C1 (stereo not drawn) | -3.4% | -2.1%
COc1ccc(S(=O)(=O)N(C)CC(=O)Nc2ccc3c(c2)OCO3)cc1 | -9.9% | -0.7%
Cc1cc(C)n(CCc2nc3c4ccccc4nc(N4CCN(c5cccc(C)c5C)CC4)n3n2)n1 | 8.1% | 0.6%
CN(C)c1ccc(C(CNC(=O)c2ccccc2Cl)N2CCc3ccccc32)cc1 (stereo not drawn) | 31.6µM* | -16.9%
Cc1ccc(NC(=O)C2CCCN(S(=O)(=O)c3ccc(F)cc3)C2)cc1 (stereo not drawn) | 9.2% | -3.4%
Fc1cccc(/C=N/NC(=S)Nc2ccccc2Cl)c1 | ? | -7.0%
O=C(O)C1NCCc2ccccc21 (stereo not drawn) | 10.5% | 4.0%
O=C(c1ccc(CSc2nc3ccncc3n2Cc2cccc(F)c2)cc1)N1CCCCCC1 | 1.7% | -8.0%
CCOC(=O)c1c(NC(=O)c2cnn3c2NC(c2cccc(OC)c2)CC3C(F)(F)F)sc2c1CCCC2 (stereo not drawn) | 3.16µM* | -1.1%
CCOc1ccc(Br)cc1S(=O)(=O)Nc1ccc(NC(=O)c2ccccc2F)cc1 | 25.1µM* | -3.3%
SMILES | Cruzain inh noDet | Cruzain inh Det
Cc1nn(-c2ccccc2)c(N2CCCC2)c1/C=N/NC(=O)c1cc2ccccc2cc1O | 15.8µM* | -6.8%
Cc1cccc(N(C)C(=O)CCNS(=O)(=O)c2ccc3c(c2)CCN3C(=O)C2CC2)c1 | 22.0% | -1.5%
CC(=O)Nc1ccc(C(=O)OCC(=O)c2ccc(C)c([N+](=O)[O-])c2)cc1 | 6.9% | -3.9%
CCc1ccccc1N1C(=O)N(Cc2cccc(Cl)c2)c2ccccc2S1(=O)=O | ? | -0.5%
O=c1c2sc3ccccc3c2n(Cc2cccc(Cl)c2)c(=O)n1Cc1ccccc1 | ? | -1.5%
CCCOc1ccc(C2c3c(-c4ccccc4O)n[nH]c3C(=O)N2CCc2ccccc2)cc1OCC (stereo not drawn) | 12.6µM* | -2.4%
C=Cc1ccc(Cn2c(C(=O)O)c(CNCCc3ccccc3)c3ccc(C)cc32)cc1 | ? | -12.7%
CC1(C)OCC(CSC2=C(SCC3COC(C)(C)O3)C(=O)c3ncccc3C2=O)O1 (stereo not drawn) | ? | 15.8µM*
CCOc1ccc(NC(=O)c2cnc(N3CCCC3)nc2C)cc1 | -0.6% | 1.1%
O=C(Nc1cccc(C(F)(F)F)c1)c1cc2ccc3cccnc3c2[nH]1 | -14.0% | -0.2%
Cc1nc2cnc(N3CCNCC3)nc2n(CCC#N)c1=O | ? | -17.1%
COc1ccc(NC(=O)c2c(F)cccc2F)cc1S(=O)(=O)Nc1ccc(Br)cc1 | 15.8µM* | -2.5%
C=CCNc1sc(C(=O)c2ccccc2)c(N)c1C#N | -7.0% | -6.4%
C1CCCC1 | 1.0% | 2.9%
O=C(CSc1nc2c(c(=O)[nH]1)CCC2)Nc1cccc(Cl)c1 | -2.8% | 4.0%
COc1cc2oc(=O)cc(-c3cccc(-c4ccc(C(F)(F)F)cc4)c3)c2c(OC)c1OC | -23.7% | 0.3%
COc1ccc(-c2[nH]n(-c3ccc([N+](=O)[O-])cc3)c(=O)c2C=NCc2ccc(F)cc2)cc1 | 25.1µM* | -5.6%
COc1cccc(-c2nc(CS(=O)(=O)CC(=O)NCc3cccc(Cl)c3)c(C)o2)c1 | -12.3% | -2.8%
CCOC(=O)c1ccccc1NC(=O)c1cnc(N2CCOCC2)c2ccccc12 | ? | -22.9%
Cc1ccc(-c2nc3ccccc3o2)cc1NC(=S)NC(=O)/C=C/c1ccco1 | ? | -1.9%
Cc1cccc(CNc2ccnc(-c3cccc(C#N)c3)n2)c1 | 22.5% | -6.7%
CCCCn1cc2c(c1-c1ccc(Cl)cc1)c(=O)n(C)c(=O)n2C | 11.0% | -0.6%
COCCn1c(SCc2nc3scc(-c4ccc(Cl)cc4)c3c(=O)[nH]2)nnc1-c1cccc(C)c1 | 25.1µM* | -6.0%
O=C1OC(/C=C/c2ccccc2)=NC/1=C/C=C/c1ccccc1 | ? | 5.01µM*
COc1ccc(Cl)cc1NC(=O)c1cn(C2CCCC2)c(=O)c2c1c1ccccc1n2C | 5.5% | 0.1%
SMILES | Cruzain inh noDet | Cruzain inh Det
O=c1oc2c(CN3CCOCC3)c(O)c(Cl)cc2c2c1CCC2 | ? | 25.1µM*
CC(C)C(=O)c1cc2c(cc1NC(=O)Nc1cccc3ccccc13)OCCO2 | 25.4% | -1.6%
Cc1ccc(C(=O)CN2/C(=C(\O)c3ccccc3)C(=O)c3ccccc3S2(=O)=O)c(C)c1 | 25.1µM* | 0.0%
CCN(CC)c1ccc(C(=O)NCc2ccc3c(c2)CCN3C(=O)c2ccc(F)cc2)cc1 | -18.2% | -1.8%
CC(OC(=O)CNC(=O)c1ccccc1F)C(=O)Nc1nc(-c2ccccc2)cs1 (stereo not drawn) | 7.94µM* | 7.94µM*
Cc1oc2ccc(O)c(CN3CCN(C)CC3)c2c1C(=O)Nc1ccc(C(C)C)cc1 | -0.5% | -1.1%
Cc1cc(C(=O)N/N=C/c2cccc([N+](=O)[O-])c2)c(C)n1-c1ccccc1 | -25.1% | -5.0%
Cc1cc(C)c(NC(=O)Cn2c(=O)n(CC(=O)NCCc3ccccc3)c(=O)c3ccccc32)c(C)c1 | -6.5% | 3.4%
CC(C)Oc1ccc(CNC(=O)c2ccc3nc(Cc4ccccc4)oc3c2)cc1 | -1.9% | -2.3%
CCOc1ccc(C2C(C(N)=O)=C(C)Nc3nc(-c4ccc(OC)cc4)nn32)cc1 (stereo not drawn) | 25.5% | -4.2%
COc1ccc(/C=C2\N=C(SC)SC2=O)cc1OC | -6.2% | -4.7%
CCOc1ccc(-n2c(SCC(=O)N3CCCCC3)nc3c([nH]c4ccccc43)c2=O)cc1 | 0.8% | -1.1%
COc1ccc(-n2c(=O)c3sc4ccccc4c3n(Cc3ccccc3C)c2=O)cc1OC | -13.7% | 0.9%
CCCNC(=O)c1c(C)nn(-c2cccc(C)c2)c1-n1cccc1 | -11.1% | -0.6%
COCc1cc(C)nc2sc3c(c12)NC(c1ccc(O)cc1)N(c1ccc(OC)cc1)C3=O (stereo not drawn) | ? | -8.6%
COc1ccc(NS(=O)(=O)c2ccc3nc(COc4cccc5ccccc45)[nH]c3c2)cc1 | 31.6µM* | -2.4%
Cc1csc2nc(-c3ccc(NS(=O)(=O)c4cc(F)ccc4F)cc3)cn12 | 31.6µM* | -3.8%
